Results taken from PubChem BioAssay AID1962 (The Scripps Research Institute Molecular Screening Center, 2009).
The campaign covered roughly 300,000 compounds. About 2,500 (0.83%) were called active. This excerpt belongs to a sample that is enriched for actives. A number with no mark means an inactive call.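 How the source made its calls: active means inhibition above the mean of all tested compounds plus 3 SD, set per screening campaign (cut at about 24% in these data); inactive means the rest.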

test system: tRNA 2'-phosphotransferase TPT1 (Candida albicans SC5314); assay: tRNA 2'-phosphotransferase blockers, C. albicans – biochemical, fluorescence polarization, primary screen (AID 1962); conditions: recombinant caTPT1, FP RNA substrate dephosphorylation; at 5 µM; hits give high values;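 further: plate controls were DMSO alone for no effect and ferristatin control at 100 nM for full effect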

Going from `CCCCC(=O)N/N=C/c1c(O)n(-c2ccccc2)c(=O)[nH]c1=O` to `CCCCC(=O)N/N=C/c1c(O)n(CCC2=CCCCC2)c(=O)[nH]c1=O`, the inhibition rises from -0.86% to 0.99%.

Compared with `CNC(=O)Nc1ccc(C(O)(C(=O)OC)C(F)(F)F)cc1` (centres undefined), `CCOC(=O)C(O)(c1ccc(N=Cc2ccccc2O)c(C)c1)C(F)(F)F` (centres undefined) is higher in inhibition: 0.47% for the first, 9.39% for the second.

First: CCOC(=O)c1c(C)c(C(=O)N2CCC3(CC2)OCCO3)c(C)n1CC
Second: O=C(CCCn1c(=O)[nH]c2cc(Cl)ccc2c1=O)N1CCC2(CC1)OCCO2
The inhibition of the first is lower: 1.34% for the first, 5.94% for the second.

Going from `O=c1[nH]c(=O)n(-c2ccccc2)c(O)c1C=NC12CN3CN(CN(C3)C1)C2` to `O=C1N=c2ccccc2=C/C1=C\c1c(O)[nH]c(=S)[nH]c1=O`, the inhibition rises from -4.46% to -1.76%.

First: CCC1(C)CC(CCNCc2ccc(N(C)C)cc2)(c2ccc(F)cc2)CCO1 (centres undefined)
Second: O=C1NC(=O)N(CCc2ccc(F)cc2)C(=O)/C1=C/C=C/c1ccccc1
The inhibition of the first is lower: 1.22% for the first, 13.3% for the second.

First: O=C(C1CC(=O)N(C2CCCC2)C1)N1CCC2(CC1)OCCO2 (centres undefined)
Second: COc1cc2nc(N3CCN(C(=O)[C@@H]4CCCO4)CC3)nc(N)c2cc1OC
The inhibition of the first is higher: -0.68% for the first, -1.38% for the second.

Going from `COc1ccc(CN2C(=O)NC(=O)/C(=C\c3ccc(OC)c(OC)c3OC)C2=O)cc1` to `COc1cccc(N2C(=O)NC(=O)/C(=C\c3cn(C)c4ccccc34)C2=O)c1`, the inhibition falls from 10.5% to -73.3%.

First: COC(=O)COc1cc(C)cc2oc(=O)c3c(c12)CCCC3
Second: O=C(O)COc1ccccc1/C=C1\C(=O)NC(=O)N(CCC2=CCCCC2)C1=O
The inhibition of the first is lower: -2.95% for the first, 7.72% for the second.

Compared with `CCOCCc1c(O)[nH]c(=S)[nH]c1=O`, `Cc1cc(/C=C2/C(=O)NC(=O)N(Cc3ccco3)C2=O)c(C)n1-c1ccc(C(=O)O)cc1` is higher in inhibition: -3.07% for the first, 22.2% for the second.

In the case of `CCCCC(=O)N/N=C/c1c(O)n(CC)c(=S)n(CC)c1=O`, the inhibition was 156% (active).
`CCN1C(=O)C(=Cc2c(C)n(CC(=O)NCC3CCCO3)c3ccccc23)C(=O)N(CC)C1=S` (centres undefined) was tested, and the inhibition was 24.2% (active).
`COc1ccc(N2C(=O)/C(=C/c3ccco3)C(=O)NC2=S)cc1` was tested, and the inhibition was 36.7% (active).
For `COc1ccccc1N=Nc1c(O)[nH]c(=S)[nH]c1=O`, the inhibition was 49.2% (active).
`O=C1NC(=O)N(Cc2ccco2)C(=O)/C1=C\c1ccc(-c2ccc(F)cc2)o1` was tested, and the inhibition was 27.9% (active).
`O=C1NC(=O)N(Cc2ccco2)C(=O)/C1=C\c1cccn1CCOc1ccccc1` was tested, and the inhibition was 37.9% (active).
